# Changes are numbered by the printed parent chain.
# Key:
# Test in all cases: HT-SELEX; high values mean tight binding
# Settings in all cases: protein: recombinant; vector His6-GST; dsDNA, one strand shown
# SALL4 ZFC4 WT (HT-SELEX) = molecular target: T1, SALL4 ZFC4 WT (HT-SELEX) (Mus musculus, UniProt Q8BX22 870-940)
# T1 sequence: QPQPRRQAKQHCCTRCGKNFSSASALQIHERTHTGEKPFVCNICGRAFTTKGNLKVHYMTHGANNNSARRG
# Procedure, shortened: (§1)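 Library DNA (1.5 µg in cycle one, 200 ng in later cycles) was incubated with 1 µg of purified recombinant mouse SALL4 zinc finger cluster 4, residues 870–940, in 100 µl buffer (10 mM Tris–HCl pH 7.5, 50 mM NaCl, poly(dI-dC), DTT) at room temperature for 10 min. Up to 6 rounds of Ni2+ bead capture, washing, PCR amplification and reselection were run in triplicate. Reads from MiSeq sequencing were scanned for 6-mers. For each canonical k-mer, binding signal is its read fraction as fold change versus the original random library.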
# [1] = molecular target: T2, SALL4 ZFC4 R900W (HT-SELEX) (Mus musculus, UniProt Q8BX22 870-940, R900W)
# T2 sequence: T1 sequence with R31W
# Procedure, shortened: as §1
# [2] = molecular target: T3, SALL4 ZFC4 G921D (HT-SELEX) (Mus musculus, UniProt Q8BX22 870-940, G921D)
# T3 sequence: T1 sequence with G52D
# Procedure, shortened: as §1
Sequence,binding signal (SALL4 ZFC4 WT (HT-SELEX)) [fold-change vs cycle 0],binding signal [1] [fold-change vs cycle 0],binding signal [2] [fold-change vs cycle 0]
AGGTAT,1.44 ± 0.0737,1.54 ± 0.0608,1.47 ± 0.0842
TAGATA,2.23 ± 0.154,2.04 ± 0.12,1.84 ± 0.212
ATGGGG,0.486 ± 0.0322,0.546 ± 0.0309,0.615 ± 0.052
TCACGA,0.737 ± 0.0222,0.841 ± 0.0178,0.889 ± 0.0148
ACACTG,0.743 ± 0.0572,0.877 ± 0.0574,0.908 ± 0.0148
TCTACA,1.24 ± 0.0179,1.33 ± 0.0358,1.29 ± 0.0644
CCTTCG,0.394 ± 0.0327,0.487 ± 0.0246,0.582 ± 0.0265
CAGAGG,0.463 ± 0.0456,0.548 ± 0.0393,0.65 ± 0.0673
GAGGGA,0.53 ± 0.0239,0.609 ± 0.0584,0.684 ± 0.0537
AACTAT,2.16 ± 0.123,1.96 ± 0.0882,1.76 ± 0.173
CACTTA,1.34 ± 0.0677,1.46 ± 0.0563,1.38 ± 0.0979
AGAGTA,1.47 ± 0.0798,1.61 ± 0.0906,1.46 ± 0.121
GACATA,1.19 ± 0.0463,1.28 ± 0.0199,1.25 ± 0.0289
GATTTA,1.94 ± 0.0986,1.84 ± 0.0979,1.71 ± 0.128
ACGACC,0.308 ± 0.026,0.378 ± 0.0333,0.508 ± 0.0872
TCTAGA,1.32 ± 0.134,1.49 ± 0.119,1.41 ± 0.147
ATATAA,4.98 ± 0.592,2.65 ± 0.229,2.24 ± 0.302
AAAACG,0.821 ± 0.0591,0.931 ± 0.0404,0.972 ± 0.016
ACTAAT,2.16 ± 0.0523,2.13 ± 0.102,1.86 ± 0.174
GACCTA,0.743 ± 0.0147,0.857 ± 0.0141,0.926 ± 0.0368
ACCAGT,0.8 ± 0.0267,0.969 ± 0.0358,0.994 ± 0.0294

Sequence,binding signal (SALL4 ZFC4 WT (HT-SELEX)) [fold-change vs cycle 0],binding signal [1] [fold-change vs cycle 0],binding signal [2] [fold-change vs cycle 0]
TAAATA,3.77 ± 0.207,2.47 ± 0.107,2.11 ± 0.184
CCTCCC,0.317 ± 0.0293,0.372 ± 0.0347,0.467 ± 0.0525
CCGAGA,0.385 ± 0.0394,0.459 ± 0.0241,0.548 ± 0.059
AGAAGC,0.652 ± 0.0323,0.745 ± 0.0224,0.845 ± 0.0201
CGGTAA,0.676 ± 0.0195,0.74 ± 0.026,0.792 ± 0.0302
CTATGC,0.624 ± 0.0148,0.702 ± 0.0118,0.796 ± 0.0538
CTATAG,1.37 ± 0.136,1.45 ± 0.0344,1.35 ± 0.128
AAGTAT,2.21 ± 0.135,2.14 ± 0.158,1.87 ± 0.204
GGTGTA,0.751 ± 0.0241,0.855 ± 0.0293,0.889 ± 0.0301
AGTAAG,1.58 ± 0.0246,1.73 ± 0.024,1.53 ± 0.116
CATCAA,1.23 ± 0.0349,1.37 ± 0.0542,1.32 ± 0.0556
ACTCAT,1.52 ± 0.0846,1.54 ± 0.0355,1.47 ± 0.11
ATGTGA,1.31 ± 0.0395,1.44 ± 0.0647,1.39 ± 0.0509
CGTAAG,0.774 ± 0.0532,0.862 ± 0.0372,0.905 ± 0.0422
CCTAGA,0.844 ± 0.0425,0.937 ± 0.0552,0.97 ± 0.04
TACGTA,1.26 ± 0.0297,1.33 ± 0.109,1.23 ± 0.0963
ATCAAC,1.34 ± 0.0602,1.45 ± 0.0864,1.42 ± 0.0753
GCTCAA,0.548 ± 0.03,0.644 ± 0.0305,0.763 ± 0.038
ACAGAT,1.32 ± 0.0342,1.4 ± 0.028,1.37 ± 0.0364
CAGTTC,0.794 ± 0.00773,0.912 ± 0.0408,0.935 ± 0.0458
AGGGAC,0.483 ± 0.0313,0.559 ± 0.0327,0.674 ± 0.0751

Sequence,binding signal (SALL4 ZFC4 WT (HT-SELEX)) [fold-change vs cycle 0],binding signal [1] [fold-change vs cycle 0],binding signal [2] [fold-change vs cycle 0]
ACGTTG,0.659 ± 0.0218,0.753 ± 0.0161,0.822 ± 0.0177
AGCTTA,1.21 ± 0.0616,1.28 ± 0.0778,1.27 ± 0.0883
GAATTC,1.29 ± 0.0387,1.38 ± 0.0509,1.33 ± 0.0652
CGTTTC,0.628 ± 0.029,0.738 ± 0.0101,0.794 ± 0.021
ACGTAG,0.7133 ± 0.00555,0.792 ± 0.0458,0.864 ± 0.0314
TGTTAA,1.94 ± 0.0917,2 ± 0.113,1.77 ± 0.143
GGAGAC,0.471 ± 0.0075,0.574 ± 0.0262,0.671 ± 0.0455
CGAAAA,0.827 ± 0.0572,0.851 ± 0.0107,0.912 ± 0.0336
AGATAG,1.35 ± 0.0403,1.5 ± 0.0704,1.43 ± 0.117
TAGGAA,1.42 ± 0.0275,1.51 ± 0.0439,1.41 ± 0.0855
CTCCAA,0.746 ± 0.0518,0.878 ± 0.04,0.924 ± 0.0231
GTGACA,0.691 ± 0.0164,0.813 ± 0.0124,0.852 ± 0.0256
TACAAA,1.84 ± 0.0971,1.82 ± 0.0757,1.67 ± 0.0747
CCTACC,0.45 ± 0.0245,0.53 ± 0.00975,0.625 ± 0.0741
GAGAAA,1.28 ± 0.0744,1.39 ± 0.0816,1.29 ± 0.0905
TCTAAA,1.79 ± 0.0986,1.85 ± 0.144,1.67 ± 0.161
ACATCG,0.64 ± 0.0291,0.729 ± 0.00758,0.829 ± 0.0505
CCTCGA,0.415 ± 0.0275,0.51 ± 0.0259,0.594 ± 0.0635
CTGAGC,0.348 ± 0.00959,0.42 ± 0.0161,0.535 ± 0.0354
GGTACA,0.743 ± 0.0263,0.823 ± 0.0156,0.894 ± 0.0191
CAACGA,0.626 ± 0.036,0.7439 ± 0.00396,0.81 ± 0.0225

Sequence,binding signal (SALL4 ZFC4 WT (HT-SELEX)) [fold-change vs cycle 0],binding signal [1] [fold-change vs cycle 0],binding signal [2] [fold-change vs cycle 0]
AAGGGG,0.527 ± 0.0535,0.628 ± 0.0342,0.657 ± 0.0321
GTGCTA,0.592 ± 0.0163,0.69 ± 0.007,0.796 ± 0.0354
ATAGGG,0.829 ± 0.0359,0.924 ± 0.0323,0.954 ± 0.0273
GTCTGA,0.754 ± 0.0534,0.884 ± 0.0322,0.945 ± 0.0454
ACGAGG,0.436 ± 0.0164,0.534 ± 0.018,0.618 ± 0.0579
CGAAAC,0.59 ± 0.0153,0.676 ± 0.0229,0.748 ± 0.0402
AGACTA,1.31 ± 0.0607,1.47 ± 0.0959,1.41 ± 0.0994
GTGTGA,0.748 ± 0.0198,0.881 ± 0.0312,0.9 ± 0.0278
AAAAAA,2.68 ± 0.235,1.98 ± 0.146,1.76 ± 0.185
ACGATA,1.28 ± 0.0502,1.3 ± 0.0452,1.26 ± 0.0543
ACGAGT,0.767 ± 0.0224,0.897 ± 0.033,0.922 ± 0.0421
GGTAAC,0.927 ± 0.0412,1.08 ± 0.0236,1.06 ± 0.0314
ATCGGA,0.708 ± 0.0433,0.804 ± 0.0524,0.928 ± 0.0274
GTAAAC,1.27 ± 0.0422,1.39 ± 0.0625,1.32 ± 0.0873
CACCAC,0.402 ± 0.0296,0.465 ± 0.0324,0.587 ± 0.0576
CACTAC,0.801 ± 0.0178,0.9075 ± 0.0089,0.938 ± 0.0237
CGGTTA,0.677 ± 0.0447,0.748 ± 0.0385,0.801 ± 0.0326
AGGTGG,0.487 ± 0.0135,0.556 ± 0.0106,0.647 ± 0.0454
GGGATA,0.88 ± 0.0566,0.967 ± 0.0568,0.94 ± 0.0469
CGCTAA,0.488 ± 0.0307,0.562 ± 0.0185,0.667 ± 0.039
ATAGGA,1.48 ± 0.0224,1.56 ± 0.056,1.45 ± 0.0712

# Source: article PMC9838217, “Structure of SALL4 zinc finger domain reveals link between AT-rich DNA binding and Okihiro syndrome”
